Structures are written as SMILES.

The nature of the experiment: JC-1 mitochondrial signal, unstimulated MM1S myeloma – cell-based, JC-1 fluorescence, 24 h, 100 nL compound, profiling panel (AID 1170). Further: test concentration not given here. The conditions noted are these: MM1S mitochondrial potential, higher = more signal.
As to `COC(=O)[C@@]1(Cc2ccc(OC)cc2)[C@H]2c3cc(C(=O)N(C)C)n(Cc4ccc(C)o4)c3C[C@H]2CN1C(=O)c1ccccc1`, the z-score is -3.01.
As for `CCCCCN1CC=CC23O[C@@H]4/C=C\CCC(C)OC(=O)C4[C@H]2C(=O)N(C(CO)C(C)C)[C@@H]3C1=O` (stereo partly specified), the figure is -0.577; as for `CCOC(=O)C[C@H]1[C@H](OC(=O)c2ccccc2-c2ccccc2)[C@@H](NC(=O)c2ccc3ccccc3n2)c2cc(OCCCO)ccc2N1C(=O)Cc1ccc(OC)cc1`, -0.112; as for `O=C1OCCC/C=C\[C@H]2OC34C=CCN(c5ccc6ccccc6c5)C(=O)[C@H]3N(CCO)C(=O)[C@@H]4C12` (stereo partly specified), 1.03.
In the case of `O=C1N(Cc2ccccc2)c2ccccc2C[C@]12N=C(c1ccc(OCCCO)cc1)O[C@@H]2c1ccccc1`, the z-score was -2.58.
The compound `O[C@@H](Cc1ccccc1)[C@@H](/C=C/C1CC1)N(CC#Cc1ccccc1)Cc1ccccc1Br` displayed a z-score of -0.571.
As for `O=C(C1N=C(c2ccc(OCCCO)cc2)N(c2ccccc2)O1)N1CCCCC1` (stereo unspecified), the figure is -0.313; as for `CC(C)[Si]1(C(C)C)OCc2cc(-c3ccc(-c4ccc(Cl)c(Cl)c4)o3)nc(-c3ccccc3)c21`, 0.406.
For the compound `COc1ccc([Si](C)(C)[C@@H]2[C@@H](CCO)O[C@]3(C(=O)N(Cc4ccccc4)c4ccc(NC(=O)[C@H](C)O)cc43)[C@H]2C)cc1`, the z-score is -2.15.
As for `COc1cc(NN2C(C(O)c3ccc(N(C)C)cc3)C=CC3C(=O)N(c4ccccc4)C(=O)C32)cc(OC)c1OC` (stereo unspecified), the figure is -0.0117; as for `Cn1cccc1C(O)C1C=CC2C(=O)N(c3ccccc3)C(=O)C2N1Nc1ccccc1` (stereo unspecified), -1.32.
Regarding `CCOC(=O)C=Cc1cccc(C)c1O`, the z-score was -1.16.
The compound `COC(=O)C1=CC(CCCO)=CC(c2cccs2)N(Cc2cccc(OC(F)(F)F)c2)C=C1C(=O)OC` (stereo unspecified) came in with a z-score of -0.512.
For `[N-]=[N+]=Nc1ccccc1[C@@H]1OC(c2ccc(OCCCO)cc2)=N[C@]1(Cc1ccccc1)C(=O)N1CCCCC1` the value was -2.19; for `C=CCNC(=O)[C@@H]1[C@H]2C(=O)O[C@H](c3ccccc3)[C@H](c3ccccc3)N2[C@H](c2ccc(O)cc2)[C@@]12C(=O)N(C(=O)OCCOC)c1ccc(C#CC3=CCCCC3)cc12`, -0.627.
For `CCOC(=O)C[C@H]1[C@H](OC(=O)c2cc3ccccc3oc2=O)[C@@H](NC(=O)CC(C)C)c2cc(OCCCO)ccc2N1C(=O)c1ccc2ccccc2n1`, the z-score is -0.692.
`NCCCCCNC(=O)[C@@H]1C[C@@H]2C(=O)N[C@@H](CCCCN)C(=O)N2[C@@H]1c1ccc(O)cc1` had a z-score of -1.14.
As for `CC(C)C(CO)N1C(=O)[C@@H]2C3C(=O)OCCC/C=C\[C@H]3OC23C=CCN(Cn2nnc4ccccc42)C(=O)[C@@H]13` (stereo partly specified), the figure is -0.165; as for `[N-]=[N+]=NCc1ccccc1C[C@@]1(C(N)=O)N=C(c2ccc(OCCCO)cc2)O[C@@H]1c1ccccc1`, -0.301; as for `CCOC(=O)C[C@H]1[C@H](OC(=O)c2ccc(C(=O)c3ccccc3)cc2)[C@@H](NC(=O)CC(C)C)c2cc(OCCCO)ccc2N1C(=O)c1ccccc1`, 0.242.
Take `CC(C)[Si](C#C[Si](C(C)C)(C(C)C)C(C)C)(O[C@H](c1ccccc1)c1cn(Cc2ccccc2)nn1)C(C)C`: the z-score is -0.888.
In turn, `COC(=O)C/C=C/C[C@]1(O)C(=O)N(C)c2ccccc21` returned a z-score of 2.2.
As for `CN1C(=O)C2C=CC(C(O)c3cccn3C)N(Nc3ccc([N+](=O)[O-])cc3[N+](=O)[O-])C2C1=O` (stereo unspecified), the z-score was -0.0962.
`C=CCN1Cc2ccccc2[C@@H]2OC(c3ccc(OCCCO)cc3)=N[C@]2(CC=C)C1=O` registered a z-score of 0.278.
For `CCCC=C(CCC)[C@@H](NP(=O)(c1ccccc1)c1ccccc1)c1ccc(-c2ccccc2)cc1` the value was -2.36; for `C=C(COC)C(=O)CC[C@@H](OC(C)=O)c1cccc(OCCO)c1`, -0.274.
As for `CCOC(=O)C1=CC[C@@H](c2ccccc2F)N(S(=O)(=O)c2ccc(C)cc2)[C@H]1c1ccccc1`, the figure is -1.24.
For `O=C1O[C@H](c2ccccc2)[C@H](c2ccccc2)N2[C@H]1[C@@H](C(=O)O)[C@]1(C(=O)Nc3ccc(C#CCCO)cc31)[C@H]2c1ccccc1OCCO` the value was 0.884.
In turn, `COc1cc2c(cc1O)C(C1CC1)N(C)CC2` (stereo unspecified) yielded a z-score of 1.87.
As for `COC(=O)[C@@]1(Cc2ccc(OC)cc2)[C@H]2c3cc(C(=O)N4CCCC4)n(CCO)c3C[C@H]2CN1C(=O)c1ccccc1`, the figure is -1.35.
Consider `[N-]=[N+]=Nc1ccccc1C[C@]1(C(=O)N2CCOCC2)COC(c2ccc(OCCCO)cc2)=N1`, for which the z-score was determined as 0.615.
For `O=C1C2C=CC(C(O)c3ccco3)N(Nc3ccccc3F)C2C(=O)N1c1ccccc1` (stereo unspecified) the value was 0.128; for `CCCCCN1CC=CC23O[C@@H]4/C=C\CCCOC(=O)C4[C@H]2C(=O)N(C(C)CO)[C@@H]3C1=O` (stereo partly specified), -1.13.
For `COC(=O)c1c(CC[C@@H](CO)NC(=O)N2CCC[C@H]2Cn2cc(C3(O)CCCCC3)nn2)oc(C(C)=O)c1C(=O)OC` the value was -0.38; for `CCCCNC(=O)c1ccc(C#CC(C)(C)C)c(OC(C)=O)c1`, -0.221.
In turn, `COc1ccccc1CN1C(=O)c2ccccc2[C@](Cc2ccccc2I)(C(=O)O)[C@@H]1c1ccc(CO)cc1` yielded a z-score of -0.177.

The values above are taken from PubChem BioAssay.
